Assay results published in PubChem BioAssay AID720597 (Broad Institute, 2013).
Results with a measured potency or affinity are listed apart. Calls of active or inactive are those of the source.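 How the source made its calls: active means fitted half-maximal dose no more than twice the top valid tested dose, for compounds that lower signal; inconclusive means fit invalid, or curve flat with activity between -70 and -30; inactive means potency past limit, curve flat within ±30, or signal increasing.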

The compounds below were run against NAD-dependent protein deacylase sirtuin-5, mitochondrial (Homo sapiens) (UniProt Q9NXA8) (assay: blockers of sirtuin-5 peptide desuccinylation – biochemical, fluorescence imaging, cherry-pick, set 6, dose response (AID 720597;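 further: lower AMC signal can also come from blocking the trypsin step; 0% = median of neutral control wells and -100% = median of positive control wells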)). Conditions: Purified SirT5, succinyl-peptide-AMC/trypsin fluorescence; series mostly up to 15 µM; activity change, negative = inhibition: at the top concentration.
NAD-dependent protein deacylase sirtuin-5, mitochondrial (Homo sapiens), sequence (Q9NXA8 whole entry, looked up): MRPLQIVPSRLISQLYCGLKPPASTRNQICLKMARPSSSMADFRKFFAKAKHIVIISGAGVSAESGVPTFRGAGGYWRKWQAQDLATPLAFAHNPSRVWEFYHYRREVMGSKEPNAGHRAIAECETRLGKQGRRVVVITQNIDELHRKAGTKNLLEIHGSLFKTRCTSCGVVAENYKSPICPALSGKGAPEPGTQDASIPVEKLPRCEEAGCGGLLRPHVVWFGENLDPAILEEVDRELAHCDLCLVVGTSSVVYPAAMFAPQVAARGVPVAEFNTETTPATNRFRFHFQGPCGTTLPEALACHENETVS

Activity change, negative = inhibition, inactive:
COCCNC(=O)c1cc2c(c(-c3cccc(-c4cccc(F)c4)c3)n1)[C@@H](CCO)N([S@](=O)C(C)(C)C)C2 -11.9% [at 13.5 µM]
CCCNC(=O)N1C[C@@H](O)COC[C@@H]2O[C@H](CC(=O)N3CCC(Cc4ccccc4)CC3)CC[C@H]21 -18.4%
Cc1ccc(S(=O)(=O)N(C)C[C@@H]2OCCCC[C@H](C)Oc3ccc(NS(=O)(=O)c4ccccc4)cc3C(=O)N([C@H](C)CO)C[C@@H]2C)cc1 28.1%
COc1ccccc1-c1ccc2c(c1)O[C@H](CN(C)S(=O)(=O)c1ccc(F)cc1)[C@H](C)CN([C@H](C)CO)S2(=O)=O -19.5%
C[C@@H]1CN([C@H](C)CO)S(=O)(=O)c2ccc(C#CC3CC3)cc2O[C@H]1CN(C)Cc1ccccc1F 3.77%
C[C@H]1CN([C@@H](C)CO)S(=O)(=O)c2ccc(C3=CCCC3)cc2O[C@@H]1CN(C)Cc1ccccc1 -8.23%
C[C@@H]1CN([C@@H](C)CO)C(=O)c2cccc(NC(=O)CCCCCC(=O)Nc3ccccc3N)c2O[C@H]1CN(C)Cc1ccc(-c2ccccc2)cc1 -19.2%
O=C(C[C@H]1CC[C@H](NC(=O)C2CCC2)[C@H](CO)O1)NCc1ccccc1Cl -4.51%
O=C(Nc1cc(F)ccc1F)N1CC(=O)N2[C@@H](CO)[C@@H](c3ccc(C#CC4CCCCC4)cc3)[C@@H]2C1 -15.7%
N#C[C@H]1[C@@H](c2ccccc2-c2ccccc2)[C@@H](CO)N1c1ncc(-c2ccccc2)s1 11.6%
C[C@H](CO)N1C[C@H](C)[C@@H](CN(C)C(=O)c2ccc3c(c2)OCO3)Oc2cc(/C=C/c3ccccc3)ccc2S1(=O)=O 30.9%
O=C1CN(Cc2ccccc2)C[C@@H]2[C@H](c3ccc(-c4ccccc4)cc3)[C@H](CO)N12 2.26%
CC(C)NC(=O)Nc1ccc2c(c1)C(=O)N([C@H](C)CO)C[C@H](C)[C@H](CN(C)Cc1ccc(-c3ccccc3)cc1)O2 5.22%
O=C(CCN1CCCCC1)N[C@H]1CC[C@@H](CC(=O)N2CCC(Cc3ccccc3)CC2)O[C@@H]1CO -14.1%
CCCNC(=O)N1[C@H](CO)[C@@H](c2ccccc2)C12CN(C(=O)CC1CC1)C2 2.41%
Cc1ccc(-c2ccc(C3[C@@H]4CN(S(=O)(=O)c5cccc(C)c5)C[C@H]3N4)cc2)cc1 (some centres undefined) -13.1%
CCNC(=O)C[C@H]1CC[C@@H]2[C@H](COC[C@H](O)CN2C(=O)Nc2ccc(C(F)(F)F)cc2)O1 -20.2%
COc1ccc(S(=O)(=O)Nc2ccc3c(c2)C(=O)N([C@@H](C)CO)C[C@H](C)[C@@H](CN(C)Cc2ccc(C(F)(F)F)cc2)OCCCC[C@@H](C)O3)cc1 -1.58%
COc1ccc(S(=O)(=O)N2CCCCN3[C@H](CO)[C@@H](c4ccc(C#CC5CC5)cc4)[C@@H]3C2)cc1 -31%
C[C@@H]1CN([C@H](C)CO)C(=O)c2cc(NC(=O)c3ccncc3)ccc2O[C@@H]1CN(C)C(=O)Nc1ccc2c(c1)OCO2 -14.6%
C[C@H]1CN([C@@H](C)CO)C(=O)c2cc(NC(=O)Nc3ccc(C(F)(F)F)cc3)ccc2O[C@H]1CN(C)S(=O)(=O)c1ccc(Cl)cc1 -4.25%
Cc1ccc(S(=O)(=O)N(C)C[C@H]2OCCCC[C@H](C)Oc3ccc(NS(=O)(=O)c4ccc(Cl)cc4)cc3C(=O)N([C@H](C)CO)C[C@@H]2C)cc1 -9.84%
C[C@@H]1CN([C@H](C)CO)S(=O)(=O)c2ccc(C#Cc3cccc(F)c3)cc2O[C@@H]1CN(C)S(=O)(=O)c1ccccc1F 40.1%
O=C(N[C@@H]1CC[C@H](CCNS(=O)(=O)c2ccccc2)O[C@H]1CO)c1cnccn1 7.21%
C[C@@H]1CN([C@@H](C)CO)C(=O)c2cc(NS(=O)(=O)c3ccccc3)ccc2O[C@@H](C)CCCCO[C@@H]1CN(C)S(=O)(=O)c1ccc(F)cc1 -29%
CNC[C@H]1Oc2c(NC(=O)c3ccc(-c4nccs4)cc3)cccc2C(=O)N([C@H](C)CO)C[C@H]1C -12.1%
COc1ccc(NC(=O)N(C)C[C@@H]2Oc3ccc(NS(=O)(=O)c4ccc(F)cc4)cc3C(=O)N([C@@H](C)CO)C[C@@H]2C)cc1 -16.2%
C[C@H](CO)N1C[C@H](C)[C@H](CN(C)S(=O)(=O)c2ccc(Cl)cc2)OCc2ccccc2-c2c(n(C)c3ccccc23)C1=O 25.5% [at 16 µM]
O=C(CCN1CCCCC1)N[C@H]1CC[C@H](CC(=O)N2CCC(Cc3ccccc3)CC2)O[C@H]1CO -26%
